Measurements: PubChem BioAssay AID1159580 (chemical genetic matrix, 2015)
The whole screen tested about 5,500 compounds, of which about 2,000 (36%) were called active. Roughly 18% stayed inconclusive and do not appear here. Rule as the data show it: active = normalized growth mostly below about 0.91 (no sharp cut-off); inconclusive = no clear call, values can overlap the other calls; inactive = mostly above about 0.92. This is one part of the list.

Experiment: chemical genetic growth profiling, strain panel (AID 1159580);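 also: tested at 20 µM; growth read once vehicle control cultures reached saturation at 30 °C; 1 = growth at the plate median or of vehicle wells; lower values mean less growth of the strain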
Settings: growth OD
[1] = S. cerevisiae deletion strains, locus YAL013W, strain DEP1, hits give low values
[2] = S. cerevisiae deletion strains, locus YBR229C, strain ROT2, hits give low values
[3] = S. cerevisiae deletion strains, locus YCL061C, strain MRC1, hits give low values
[4] = S. cerevisiae deletion strains, locus YDL101C, strain DUN1, hits give low values
[5] = S. cerevisiae deletion strains, locus YDL134C, strain PPH21, hits give low values
[6] = S. cerevisiae deletion strains, locus YDR150W, strain NUM1, hits give low values
[7] = S. cerevisiae deletion strains, locus YEL061C, strain CIN8, hits give low values
[8] = S. cerevisiae deletion strains, locus YGR078C, strain PAC10, hits give low values
[9] = S. cerevisiae deletion strains, locus YHR030C, strain SLT2, hits give low values
[10] = S. cerevisiae deletion strains, locus YHR087W, strain rtc3, hits give low values
[11] = S. cerevisiae deletion strains, locus YJR043C, strain POL32, hits give low values
[12] = S. cerevisiae deletion strains, locus YJR075W, strain HOC1, hits give low values
[13] = S. cerevisiae deletion strains, locus YLR039C, strain RIC1, hits give low values
[14] = S. cerevisiae deletion strains, locus YLR058C, strain SHM2 (second series), hits give low values
[15] = S. cerevisiae deletion strains, locus YLR085C, strain ARP6, hits give low values
[16] = S. cerevisiae deletion strains, locus YLR262C, strain YPT6, hits give low values
[17] = S. cerevisiae deletion strains, locus YML094W, strain GIM5, hits give low values
[18] = S. cerevisiae deletion strains, locus YMR219W, strain ESC1, hits give low values
[19] = S. cerevisiae deletion strains, locus YMR263W, strain SAP30, hits give low values
[20] = S. cerevisiae deletion strains, locus YNL153C, strain GIM3, hits give low values
[21] = S. cerevisiae deletion strains, locus YNL298W, strain CLA4 (second series), hits give low values
[22] = S. cerevisiae deletion strains, locus YNL322C, strain KRE1, hits give low values
[23] = S. cerevisiae deletion strains, locus YNR030W, strain Alg12, hits give low values
[24] = S. cerevisiae deletion strains, locus YOL006C, strain TOP1, hits give low values
[25] = S. cerevisiae deletion strains, locus YPL055C, strain LGE1, hits give low values
[26] = S. cerevisiae deletion strains, locus YPL241C, strain CIN2, hits give low values
[27] = S. cerevisiae deletion strains, locus YPR135W, strain CTF4, hits give low values

Measured: normalized growth

Cn1c(SCC(=O)N2CCOCC2)nnc1-c1ccc2ncccc2c1
inactive: [1] 0.996 | [2] 1.01 | [3] 1.02 | [4] 1.03 | [5] 0.963 | [6] 0.929 | [7] 1.03 | [8] 1.02 | [9] 1.08 | [10] 1.01 | [11] 1.01 | [12] 1.03 | [13] 0.971 | [14] 0.995 | [15] 1.1 | [16] 0.942 | [17] 1.06 | [18] 1 | [19] 1 | [20] 1 | [21] 1.03 | [22] 0.992 | [23] 1.03 | [24] 1.03 | [25] 1.04 | [26] 1.05 | [27] 1.03 | S. cerevisiae strains, strain wild type, hits give low values 0.984

Cn1c(SCc2ccccc2)nnc1-c1ccc2ncccc2c1
active: S. cerevisiae deletion strains, locus YMR307W, strain GAS1, hits give low values 1.41 [resistant]
inactive: [1] 1 | [2] 0.997 | [3] 1.01 | [4] 0.986 | [5] 1.01 | [6] 0.902 | [7] 0.987 | [8] 1 | [9] 1.18 | [10] 0.999 | [11] 0.997 | [12] 0.991 | S. cerevisiae deletion strains, locus YKL190W, strain CNB1, hits give low values 0.994 | [13] 1.1 | [14] 0.997 | [15] 1.05 | [16] 1.1 | [17] 1.01 | [18] 0.999 | [19] 0.989 | [20] 0.997 | [21] 1.07 | [22] 0.992 | [23] 1.02 | [24] 1.01 | [25] 0.99 | [26] 1.02 | [27] 1.08

O=C(NNc1cc(C(F)(F)F)cc(C(F)(F)F)c1)c1cnc2n(c1=O)CCS2
inactive: S. cerevisiae deletion strains, locus YAR019C, strain CDC15, hits give low values 0.985 | S. cerevisiae deletion strains, locus YBL105C, strain PKC1, hits give low values 0.987 | S. cerevisiae deletion strains, locus YBR135W, strain CKS1, hits give low values 0.99 | S. cerevisiae deletion strains, locus YBR136W, strain MEC1, hits give low values 0.983 | S. cerevisiae deletion strains, locus YBR160W, strain CDC28, hits give low values 0.99 | S. cerevisiae deletion strains, locus YDL017W, strain CDC7, hits give low values 0.986 | S. cerevisiae deletion strains, locus YDL028C, strain MPS1, hits give low values 0.991 | [4] 0.983 | S. cerevisiae deletion strains, locus YDL108W, strain KIN28, hits give low values 1 | S. cerevisiae deletion strains, locus YDL132W, strain cdc53, hits give low values 0.998 | S. cerevisiae deletion strains, locus YDL214C, strain PRR2, hits give low values 0.992 | S. cerevisiae deletion strains, locus YDR052C, strain DBF4, hits give low values 0.991 | S. cerevisiae deletion strains, locus YDR054C, strain cdc34, hits give low values 0.993 | S. cerevisiae deletion strains, locus YDR226W, strain ADK1, hits give low values 0.987 | S. cerevisiae deletion strains, locus YDR477W, strain SNF1, hits give low values 0.994 | S. cerevisiae deletion strains, locus YER123W, strain YCK3, hits give low values 0.936 | S. cerevisiae deletion strains, locus YER133W, strain GLC7, hits give low values 0.977 | S. cerevisiae deletion strains, locus YFL009W, strain cdc4, hits give low values 0.987 | S. cerevisiae deletion strains, locus YFL029C, strain CAK1, hits give low values 1 | S. cerevisiae deletion strains, locus YFR003C, strain YPI1, hits give low values 0.999 | S. cerevisiae deletion strains, locus YFR019W, strain FAB1, hits give low values 0.982 | S. cerevisiae deletion strains, locus YFR028C, strain CDC14, hits give low values 0.983 | S. cerevisiae deletion strains, locus YGR040W, strain KSS1, hits give low values 1 | S. cerevisiae deletion strains, locus YGR052W, strain FMP48, hits give low values 1.03 | S. cerevisiae deletion strains, locus YGR092W, strain DBF2, hits give low values 0.961 | [9] 0.939 | S. cerevisiae deletion strains, locus YHR079C, strain IRE1, hits give low values 0.972 | S. cerevisiae deletion strains, locus YHR082C, strain KSP1, hits give low values 1.01 | S. cerevisiae deletion strains, locus YHR205W, strain SCH9, hits give low values 0.938 | S. cerevisiae deletion strains, locus YIL147C, strain SLN1, hits give low values 0.988 | S. cerevisiae deletion strains, locus YJL095W, strain BCK1, hits give low values 0.98 | S. cerevisiae deletion strains, locus YJL128C, strain PBS2, hits give low values 1.02 | S. cerevisiae deletion strains, locus YJL157C, strain FAR1, hits give low values 0.996 | S. cerevisiae deletion strains, locus YJR016C, strain ILV3, hits give low values 0.99 | S. cerevisiae deletion strains, locus YJR066W, strain TOR1 (second series), hits give low values 0.995 | S. cerevisiae deletion strains, locus YJR066W, strain TOR1, hits give low values 0.974 | S. cerevisiae deletion strains, locus YKL048C, strain ELM1, hits give low values 0.971 | S. cerevisiae deletion strains, locus YKL067W, strain YNK1, hits give low values 0.995 | S. cerevisiae deletion strains, locus YKL101W, strain HSL1, hits give low values 1.01 | S. cerevisiae deletion strains, locus YKL193C, strain SDS22, hits give low values 0.986 | S. cerevisiae deletion strains, locus YKL203C, strain TOR2, hits give low values 1.03 | S. cerevisiae deletion strains, locus YLR113W, strain HOG1, hits give low values 0.883 | S. cerevisiae deletion strains, locus YLR133W, strain CKI1, hits give low values 1.01 | S. cerevisiae deletion strains, locus YLR403W, strain SFP1, hits give low values 0.99 | S. cerevisiae deletion strains, locus YML070W, strain DAK1, hits give low values 0.973 | S. cerevisiae deletion strains, locus YMR001C, strain CDC5, hits give low values 0.995 | S. cerevisiae deletion strains, locus YMR205C, strain PFK2 (second series), hits give low values 1.01 | S. cerevisiae deletion strains, locus YMR277W, strain FCP1, hits give low values 0.992 | S. cerevisiae deletion strains, locus YNL006W, strain LST8, hits give low values 1 | S. cerevisiae deletion strains, locus YNL020C, strain ARK1, hits give low values 1 | S. cerevisiae deletion strains, locus YNL161W, strain CBK1, hits give low values 0.98 | S. cerevisiae deletion strains, locus YNL183C, strain NPR1, hits give low values 0.962 | S. cerevisiae deletion strains, locus YNL207W, strain RIO2, hits give low values 0.996 | S. cerevisiae deletion strains, locus YNL222W, strain SSU72, hits give low values 0.988 | S. cerevisiae deletion strains, locus YNL307C, strain MCK1 (second series), hits give low values 0.935 | S. cerevisiae deletion strains, locus YOL078W, strain AVO1, hits give low values 0.992 | S. cerevisiae deletion strains, locus YOL136C, strain PFK27, hits give low values 0.971 | S. cerevisiae deletion strains, locus YOR061W, strain CKA2, hits give low values 1.02 | S. cerevisiae deletion strains, locus YOR119C, strain RIO1, hits give low values 0.983 | S. cerevisiae deletion strains, locus YOR231W, strain MKK1, hits give low values 0.979 | S. cerevisiae deletion strains, locus YOR329C, strain SCD5, hits give low values 0.983 | S. cerevisiae deletion strains, locus YPL031C, strain PHO85, hits give low values 0.983 | S. cerevisiae deletion strains, locus YPL153C, strain RAD53, hits give low values 0.986 | S. cerevisiae deletion strains, locus YPL204W, strain HRR25, hits give low values 0.982 | S. cerevisiae deletion strains, locus YPL209C, strain IPL1, hits give low values 0.984 | S. cerevisiae deletion strains, locus YPL256C, strain CLN2, hits give low values 0.936 | S. cerevisiae deletion strains, locus YPR025C, strain CCL1, hits give low values 0.972 | S. cerevisiae deletion strains, locus YPR106W, strain ISR1, hits give low values 0.995 | S. cerevisiae deletion strains, locus YPR111W, strain DBF20, hits give low values 0.997 | S. cerevisiae deletion strains, strain NNK1, hits give low values 0.988 | S. cerevisiae deletion strains, strain TSCII, hits give low values 0.987
